According to PubChem BioAssay (NCI):
The panel holds about 79,000 compounds, 15% with a hit somewhere; the sample as a whole holds those more often. Active and inactive are the calls of the source. Cut-off read from the data, not from the text of the source: active = growth inhibition above about 70%; inactive = the rest.

Assays:
[1] = NCI Yeast Anticancer Drug Screen. Data for the rad52 strain (AID 147);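 note: 0% = growth of vehicle-treated control cultures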; conditions: S. cerevisiae rad52 mutant growth inhibition, hits give high values
Summary of the method: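 The repair-mutant yeast strain was incubated with compounds, then growth was read and inhibition derived relative to vehicle.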

[2] = NCI Yeast Anticancer Drug Screen. Data for the wt1 strain (AID 149);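 note: 0% = growth of vehicle-treated wt1 cultures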; conditions: S. cerevisiae wt1 strain (SPY 50644) growth inhibition, hits give high values
Summary of the method: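 Yeast wt1 strain exposed to compounds; growth inhibition measured relative to vehicle-treated controls.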

[3] = NCI Yeast Anticancer Drug Screen. Data for the rad50EPP+ strain (AID 151);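 note: 0% = growth of vehicle-treated control cultures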; conditions: S. cerevisiae rad50 mutant strain, hits give high values
Summary of the method: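 Vehicle-normalised growth inhibition; rad50EPP+ yeast strain, altered in DNA damage repair, compound-treated.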

[4] = NCI Yeast Anticancer Drug Screen. Data for the rad50 strain (AID 155);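 note: 0% = growth of vehicle-only cultures of the same strain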; conditions: S. cerevisiae rad50 strain growth inhibition, hits give high values
Summary of the method: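 Yeast carrying a defined DNA repair defect were exposed to test compounds, and growth was compared with vehicle-treated controls to give percent inhibition.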

[5] = NCI Yeast Anticancer Drug Screen. Data for the mec2-1 strain (AID 157); conditions: S. cerevisiae mec2-1 strain, hits give high values
Summary of the method: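 Mutant yeast (mec2-1) grown with compound; growth inhibition relative to vehicle control reported.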

[6] = NCI Yeast Anticancer Drug Screen. Data for the rad14 strain (AID 159);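 note: 0% = growth of vehicle-treated control cultures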; conditions: S. cerevisiae rad14 strain growth inhibition, hits give high values
Summary of the method: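 Yeast cells carrying a defined DNA-repair defect were exposed to compounds, and growth inhibition was calculated relative to vehicle-treated control cultures.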

[7] = NCI Yeast Anticancer Drug Screen. Data for the sgs1 mgt1 strain (AID 161);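 note: 0% = growth of cultures given vehicle only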; conditions: S. cerevisiae sgs1 mgt1 strain, hits give high values
Summary of the method: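 Percent growth inhibition was derived by comparing compound-exposed mutant yeast with vehicle-exposed cultures. The strain carries alterations in DNA damage repair.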

[8] = NCI Yeast Anticancer Drug Screen. Data for the CLN2oe strain (AID 163);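 note: 0% = growth of vehicle-only control cultures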; conditions: S. cerevisiae CLN2oe strain, hits give high values
Summary of the method: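 Compounds are applied to yeast harbouring a defined cell-cycle control change; reduced growth compared with vehicle-treated controls gives the value.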

[9] = NCI Yeast Anticancer Drug Screen. Data for the cln2 rad14 strain (AID 165);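 note: 0% = growth equal to vehicle treated cultures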; conditions: S. cerevisiae cln2 rad14 strain, hits give high values
Summary of the method: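 Readout is yeast growth inhibition versus vehicle-treated controls, using a strain with cln2 and rad14 alterations exposed to compound.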

[10] = NCI Yeast Anticancer Drug Screen. Data for the bub3 strain (AID 167); conditions: S. cerevisiae bub3 mutant strain, hits give high values
Summary of the method: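 Compounds were applied to a genetically altered yeast strain carrying a cell-cycle control defect. Growth inhibition was scored against vehicle-treated controls.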

[11] = NCI Yeast Anticancer Drug Screen. Data for the mlh1 strain (AID 171);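 note: 0% = growth of vehicle-treated control cultures of the same strain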; conditions: S. cerevisiae mlh1 strain growth inhibition, hits give high values
Summary of the method: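 Measured: yeast growth. Reference: vehicle-treated controls. Organism: strain with a defined alteration affecting DNA damage repair or cell cycle control, treated with compound.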

[12] = NCI Yeast Anticancer Drug Screen. Data for the sgs1 strain (AID 173);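 note: 0% = growth of vehicle-only control cultures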; conditions: S. cerevisiae sgs1 mutant, hits give high values
Summary of the method: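 Each compound was added to cultures of the altered yeast strain. Growth was recorded, and inhibition was derived by comparison with vehicle controls.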

[13] = NCI Yeast Anticancer Drug Screen. Data for the mlh1 rad18 strain (AID 175); conditions: S. cerevisiae mlh1 rad18 strain growth inhibition, hits give high values
Summary of the method: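 Genetically defined yeast (DNA repair-deficient) exposed to compounds; growth inhibition determined relative to vehicle.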

[14] = NCI Yeast Anticancer Drug Screen. Data for the rad18 strain (AID 177); conditions: S. cerevisiae rad18 mutant growth inhibition, hits give high values
Summary of the method: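 Vehicle-treated cultures served as the baseline for scoring compound-induced growth inhibition in DNA-repair-mutant yeast.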

[15] = NCI Yeast Anticancer Drug Screen. Data for the wt2 strain (AID 169);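 note: 0% = growth of vehicle-treated yeast cultures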; conditions: S. cerevisiae wt2 strain growth inhibition, hits give high values
Summary of the method: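 Against vehicle-treated controls, the growth of yeast exposed to each compound was compared, and the inhibition was recorded.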

[16] = at 5.0 µM (retest, dose inferred, filed as 0.5)
[17] = at 50.0 µM (retest, dose inferred, filed as 5.0)

Measured: growth inhibition

C[CH2][Sn]1([CH2]C)[O]C2C(O)OC(CO)C(O)C2[O]1 (stereo unspecified)
active: [1]; at 100.0 µM 76% | [5]; [17] 75% | [5]; at 50.0 µM 80.5% | [7]; [17] 71% | [13]; [17] 88% | [13]; at 50.0 µM 72.5% | [14]; at 100.0 µM 73%
inactive: [1]; at 1.2 µM 0% | [1]; at 3.7 µM 10% | [1]; at 11.0 µM 19% | [1]; at 33.0 µM 29% | [2]; at 1.2 µM -8% | [2]; at 3.7 µM -15% | [2]; at 11.0 µM -9% | [2]; at 33.0 µM -2% | [2]; at 100.0 µM 61% | [3]; at 1.2 µM -8% | [3]; at 3.7 µM -21% | [3]; at 11.0 µM -34% | [3]; at 33.0 µM -23% | [3]; at 100.0 µM -17% | [4]; at 1.2 µM 12% | [4]; at 3.7 µM 12% | [4]; [16] 17% | [4]; at 11.0 µM -7% | [4]; at 33.0 µM 4% | [4]; [17] 67% | [4]; at 50.0 µM 33.5% | [4]; at 100.0 µM 66% | [5]; at 1.2 µM 10% | [5]; at 3.7 µM 4% | [5]; [16] 8% | [5]; at 11.0 µM 4% | [5]; at 33.0 µM 24% | [5]; at 100.0 µM 67% | [6]; at 1.2 µM 1% | [6]; at 3.7 µM -4% | [6]; at 11.0 µM 2% | [6]; at 33.0 µM -5% | [6]; at 100.0 µM 15% | [7]; [16] 22% | [7]; at 50.0 µM 53.5% | [8]; at 1.2 µM -53% | [8]; at 3.7 µM -73% | [8]; at 11.0 µM -69% | [8]; at 33.0 µM -100% | [8]; at 100.0 µM 45% | [9]; [16] -1% | [9]; [17] 37% | [9]; at 50.0 µM 63.6% | [10]; at 1.2 µM 3% | [10]; at 3.7 µM 4% | [10]; [16] 6% | [10]; at 11.0 µM 10% | [10]; at 33.0 µM 8% | [10]; [17] 69% | [10]; at 50.0 µM 55.6% | [10]; at 100.0 µM 63% | [11]; at 1.2 µM -2% | [11]; at 3.7 µM -2% | [11]; at 11.0 µM -4% | [11]; at 33.0 µM -12% | [11]; at 100.0 µM 39% | [12]; at 1.2 µM -12% | [12]; at 3.7 µM -5% | [12]; at 11.0 µM -8% | [12]; at 33.0 µM 16% | [12]; at 100.0 µM 59% | [13]; [16] 26% | [14]; at 1.2 µM 11% | [14]; at 3.7 µM 0% | [14]; at 11.0 µM 8% | [14]; at 33.0 µM 23%

CCNC(=O)OCC1C2=C(C(=O)C(C)=C(N)C2=O)N2CC3C(N3C)C12OC (stereo unspecified)
active: [1]; at 100.0 µM 81% | [4]; [17] 70% | [4]; at 100.0 µM 78% | [5]; [17] 71% | [5]; at 100.0 µM 87% | [6]; at 100.0 µM 78% | [8]; at 100.0 µM 80% | [10]; at 100.0 µM 71% | [11]; at 100.0 µM 84% | [13]; [16] 73% | [13]; [17] 92% | [13]; at 50.0 µM 70.8% | [14]; at 11.0 µM 72% | [14]; at 33.0 µM 89% | [14]; at 100.0 µM 91%
inactive: [1]; at 1.2 µM 4% | [1]; at 3.7 µM 25% | [1]; at 11.0 µM 25% | [1]; at 33.0 µM 63% | [2]; at 1.2 µM -19% | [2]; at 3.7 µM -16% | [2]; at 11.0 µM -4% | [2]; at 33.0 µM 23% | [2]; at 100.0 µM 67% | [3]; at 1.2 µM 6% | [3]; at 3.7 µM -12% | [3]; at 11.0 µM -6% | [3]; at 33.0 µM 13% | [3]; at 100.0 µM 41% | [4]; at 1.2 µM 14% | [4]; at 3.7 µM 15% | [4]; [16] 34% | [4]; at 11.0 µM 19% | [4]; at 33.0 µM 57% | [4]; at 50.0 µM 58% | [5]; at 1.2 µM 9% | [5]; at 3.7 µM 13% | [5]; [16] 23% | [5]; at 11.0 µM 18% | [5]; at 33.0 µM 58% | [5]; at 50.0 µM 63.6% | [6]; at 1.2 µM -9% | [6]; at 3.7 µM -5% | [6]; at 11.0 µM 8% | [6]; at 33.0 µM 45% | [7]; [16] 23% | [7]; [17] 68% | [7]; at 50.0 µM 47.6% | [8]; at 1.2 µM 4% | [8]; at 3.7 µM 4% | [8]; at 11.0 µM 19% | [8]; at 33.0 µM 41% | [9]; [16] 14% | [9]; [17] 50% | [9]; at 50.0 µM 44.7% | [10]; at 1.2 µM 13% | [10]; at 3.7 µM 9% | [10]; [16] 21% | [10]; at 11.0 µM 10% | [10]; at 33.0 µM 36% | [10]; [17] 50% | [10]; at 50.0 µM 21.8% | [15]; at 1.2 µM -37% | [15]; at 3.7 µM -32% | [15]; at 11.0 µM -28% | [15]; at 33.0 µM 6% | [15]; at 100.0 µM 34% | [11]; at 1.2 µM 15% | [11]; at 3.7 µM 18% | [11]; at 11.0 µM 32% | [11]; at 33.0 µM 56% | [14]; at 1.2 µM 13% | [14]; at 3.7 µM 40%
